According to PubChem BioAssay (EPA / NIEHS):
Values joined by “and” are separate entries in the source; they are usually repeats but may differ in a detail not shown here. Equal values may be shown once. The source holds several records for some structures; these can differ, active in one and inactive in another. Active and inactive are the calls of the source. The calls were made as follows: active = hit-call score of the fitted dose curve at least 0.9, where 1 is the maximum; inactive = score below 0.9.

Assay: CCTE_Shafer_MEA_dev_correlation_coefficient_mean: CCTE's Neural Network Formation Assay for Mean Correlation Coefficient, Shafer Lab (AID 2284093);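 as to AC50: well mean pairwise spike train correlation integrated as AUC over recording days 5 to 12; potency fitted for loss of correlation relative to DMSO vehicle wells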
Conditions: not given
How it was run: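 Primary rat cortical neurons on PEI-coated 48-well MEA plates (16 electrodes/well) were exposed from plating day 0 through DIV12, with compound renewed at DIV5 and 9. Pairwise spike correlations were averaged per well; trapezoidal AUC across DIV5, 7, 9, 12.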
With `C=C(C)C(=O)[O][Sn]([CH2]CCC)([CH2]CCC)[CH2]CCC` the AC50 was 0.0288 µM (active). For `CCC(=O)C(CC(C)N(C)C)(c1ccccc1)c1ccccc1` (stereo not drawn), the AC50 was 7.25 µM (active). With `ClC1(Cl)C2(Cl)C3(Cl)C4(Cl)C(Cl)(Cl)C5(Cl)C3(Cl)C1(Cl)C5(Cl)C24Cl` (stereo not drawn) the AC50 was 2.41 µM (active). With `O=C(O)C(F)(F)C(F)(F)C(F)(F)C(F)(F)C(F)(F)C(F)(F)F` the outcome was “inactive”. With `COP(=O)(OC)O/C(=C\Cl)c1cc(Cl)c(Cl)cc1Cl` the outcome was “inactive”. In the case of `O=C(O)C(F)(F)C(F)(F)C(F)(F)C(F)(F)C(F)(F)C(F)(F)C(F)(F)C(F)(F)C(F)(F)C(F)(F)F`, the outcome is reported as “inactive”. In the case of `Cn1sc(Cl)cc1=O`, the AC50 is reported as 4.5 µM (active). For `CC(=O)[O][Hg][c]1ccccc1`, the AC50 was 0.0159 µM (active). In the case of `O=C1C2(Cl)C3(Cl)C4(Cl)C(Cl)(Cl)C5(Cl)C3(Cl)C1(Cl)C5(Cl)C24Cl` (stereo not drawn), the AC50 is reported as 1.15 µM (active). For `CC(C)(C)c1cc(O)ccc1O`, the AC50 was 6.2 µM (active). With `CCOP(=S)(OCC)Oc1nc(Cl)c(Cl)cc1Cl` the AC50 was 23.5 µM (active) and 15 µM (active) and 20.4 µM (active).

Assay: UKN2_HCS_IMR90_neural_migration: University of Konstanz (UKN) Leist Lab Neural Crest Cell Migration Assay in human induced IMR90 Pluripotent Stem Cells (UKN2) (AID 2284204)
Conditions: actives raise or lower the signal
How it was run: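 iPSC-derived IMR90 neural crest cells seeded around stoppers on PLO/laminin/fibronectin; migration started in N2-S medium with EGF/FGF, compounds added after 24 h for 24 h. Migration into cell-free area imaged after calcein-AM/Hoechst staining; bidirectional fit versus DMSO.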
For `C=C(C)C(=O)[O][Sn]([CH2]CCC)([CH2]CCC)[CH2]CCC`, the AC50 was 168 nM (active). In the case of `COP(=O)(OC)O/C(=C\Cl)c1cc(Cl)c(Cl)cc1Cl`, the outcome is reported as “inactive”. For `O=C1C2(Cl)C3(Cl)C4(Cl)C(Cl)(Cl)C5(Cl)C3(Cl)C1(Cl)C5(Cl)C24Cl` (stereo not drawn), the AC50 was 2170 nM (active). In the case of `CCOP(=S)(OCC)Oc1nc(Cl)c(Cl)cc1Cl`, the outcome is reported as “inactive”.

Assay: UKN4_HCS_LUHMES_neurite_outgrowth: University of Konstanz (UKN) Leist Lab Neurite Outgrowth Assay in human LUHMES cells (UKN4) (AID 2284206)
Conditions: actives raise or lower the signal
How it was run: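 LUHMES neuronal precursors differentiated 2 days, replated without cAMP/GDNF, then exposed to chemicals for 24 h. Neurite area imaged by high-content microscopy after calcein-AM staining; Hoechst H-33342 marks viability. Bidirectional fit versus DMSO.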
For `C=C(C)C(=O)[O][Sn]([CH2]CCC)([CH2]CCC)[CH2]CCC`, the AC50 was 0.0977 µM (active). In the case of `O=C1C2(Cl)C3(Cl)C4(Cl)C(Cl)(Cl)C5(Cl)C3(Cl)C1(Cl)C5(Cl)C24Cl` (stereo not drawn), the AC50 is reported as 3.44 µM (active). In the case of `CCOP(=S)(OCC)Oc1nc(Cl)c(Cl)cc1Cl`, the AC50 is reported as 218 µM (active).

Assay: CCTE_Mundy_HCI_Cortical_Synap_Neur_Matur_NeuriteSpotCountPerNeuriteLength: CCTE's Synaptogenesis and Neurite Maturation Assay in rat cortical cells for Neurite Spot Count per Neurite Length, Mundy Lab (AID 2284210)
Conditions: not given
How it was run: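 Rat primary cortical cultures, AraC added at DIV 5 to suppress glia; chemical exposure from DIV 7 to DIV 12. Fixed cells stained for MAP2 and synaptophysin plus Hoechst; synaptophysin puncta per neurite length quantified by high-content imaging, relative to DMSO.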
With `C=C(C)C(=O)[O][Sn]([CH2]CCC)([CH2]CCC)[CH2]CCC` the AC50 was 0.0607 µM (active). With `COP(=O)(OC)O/C(=C\Cl)c1cc(Cl)c(Cl)cc1Cl` the outcome was “inactive”. With `O=C1C2(Cl)C3(Cl)C4(Cl)C(Cl)(Cl)C5(Cl)C3(Cl)C1(Cl)C5(Cl)C24Cl` (stereo not drawn) the outcome was “inactive”. For `CCOP(=S)(OCC)Oc1nc(Cl)c(Cl)cc1Cl`, the AC50 was 50 µM (active) and the outcome was “inactive”.
